For ten compounds, Potency and max activation results are on record in PubChem BioAssay (Tox21).

Each structure is given as a SMILES string. Unmarked numbers belong to inactive results. Records with an inconclusive call do not appear. The source made the active and inactive calls. Calls follow the shape of the dose curve; as a rule, active = well fitted curve in the direction sought with a large enough effect in the repeat runs; inconclusive = weak or mixed curves; inactive = no such curve, though single readings can be large; an effect the other way counts as inactive or inconclusive.

Assay [1] in a line: Caspase-3/7 induction in HepG2 cells by small molecules, qHTS assay (AID 1346978). Also: nearly all actives have a fitted effect of over 15% in size. Also: potency is read from the fitted curve at half-maximal effect. The essentials: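 Caspase-3/7 induction was measured by Caspase-Glo 3/7 luminescence (30 min, room temperature) after a 17 hr compound exposure of wild-type HepG2 cells seeded at 2,000 per well and pre-incubated 5 hr.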
Assay [2] can be described thus: Caspase-3/7 induction in HepG2 cells by small molecules, qHTS cell viability counter screen (AID 1346981). Also: nearly all actives have a fitted effect of over 30% in size. Also: potency is read from the fitted curve at half-maximal effect. The procedure, abridged: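 Steps: seed 2,000 HepG2 cells per well; incubate 5 hr at 37 C; pin-add compounds in DMSO; incubate 16 hr; add CellTiter-Fluor; after 1 hr at 37 C and 5% CO2, read fluorescence.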
The target of assay [3] is Nuclear receptor subfamily 1 group I member 2 (Homo sapiens) (UniProt O75469). Put plainly: Human pregnane X receptor (PXR) small molecule agonists, qHTS assay (AID 1346982). Also: nearly all actives have a fitted effect of over 35% in size. Also: potency is read from the fitted curve at half-maximal effect. The procedure, abridged: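 Agonist mode qHTS: PXR-Luc HepG2 cells plated 5 hr before DMSO-dissolved compounds were pinned in, cultured 24 hr at 37 C, 5% CO2; ONE-Glo luminescence readout.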
Nuclear receptor subfamily 1 group I member 2 (Homo sapiens), sequence (O75469 whole entry, looked up): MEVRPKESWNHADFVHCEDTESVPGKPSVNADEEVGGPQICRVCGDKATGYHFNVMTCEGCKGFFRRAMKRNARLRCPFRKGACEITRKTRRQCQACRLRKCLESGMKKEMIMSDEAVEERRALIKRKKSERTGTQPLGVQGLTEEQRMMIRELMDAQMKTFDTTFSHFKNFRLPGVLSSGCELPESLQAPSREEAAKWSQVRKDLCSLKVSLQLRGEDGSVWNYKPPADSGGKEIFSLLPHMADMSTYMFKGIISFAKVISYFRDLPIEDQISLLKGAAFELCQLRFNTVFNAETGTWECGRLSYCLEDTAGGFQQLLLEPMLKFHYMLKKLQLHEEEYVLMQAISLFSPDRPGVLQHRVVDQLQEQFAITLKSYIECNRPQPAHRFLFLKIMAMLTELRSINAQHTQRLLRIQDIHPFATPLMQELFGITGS
Assay [4] has as its target Cytochrome P450 2D6 (Homo sapiens) (UniProt P10635). In words: Cytochrome P450 Family 2 Subfamily D Member 6 (CYP2D6) small molecule antagonists: luciferase reporter qHTS assay (AID 1671196). Also: nearly all actives have a fitted effect of over 50% in size. Also: potency is read from the fitted curve at half-maximal effect. The procedure, abridged:
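P450-Glo format: CYP2D6 converts a proluciferin substrate to luciferin in an NADPH-driven reaction lasting 1 h at room temperature. Light output, proportional to CYP2D6 activity, reflects interference by test chemicals.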

Assay [5] addresses Cytochrome P450 1A2 (Homo sapiens) (UniProt P05177). In words: Cytochrome P450 Family 1 Subfamily A Member 2 (CYP1A2) small molecule antagonists: luciferase reporter qHTS assay (AID 1671199). Also: nearly all actives have a fitted effect of over 50% in size. Also: potency is read from the fitted curve at half-maximal effect. The essentials: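 Inhibition of CYP1A2 conversion of proluciferin to luciferin, detected by luminescence. Reaction run 1 h at room temperature with NADPH regeneration after brief compound preincubation.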

Assay [6] deals with Voltage-gated inwardly rectifying potassium channel KCNH2 (Homo sapiens) (UniProt Q12809). Put plainly: Human Ether-a-go-go-Related Gene (hERG) channel small molecule antagonists: fluorescence cell-based qHTS assay (AID 1671200). Also: nearly all actives have a fitted effect of over 50% in size. Also: potency is read from the fitted curve at half-maximal effect. The procedure, abridged: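 First, 1000 cells per well are seeded and cultured overnight at 37 C. Next, FluxOR II dye is loaded for 1 h at room temperature, protected from light. After 10 more minutes, stimulus is added and fluorescence is read.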
Voltage-gated inwardly rectifying potassium channel KCNH2 (Homo sapiens), sequence (Q12809 whole entry, looked up): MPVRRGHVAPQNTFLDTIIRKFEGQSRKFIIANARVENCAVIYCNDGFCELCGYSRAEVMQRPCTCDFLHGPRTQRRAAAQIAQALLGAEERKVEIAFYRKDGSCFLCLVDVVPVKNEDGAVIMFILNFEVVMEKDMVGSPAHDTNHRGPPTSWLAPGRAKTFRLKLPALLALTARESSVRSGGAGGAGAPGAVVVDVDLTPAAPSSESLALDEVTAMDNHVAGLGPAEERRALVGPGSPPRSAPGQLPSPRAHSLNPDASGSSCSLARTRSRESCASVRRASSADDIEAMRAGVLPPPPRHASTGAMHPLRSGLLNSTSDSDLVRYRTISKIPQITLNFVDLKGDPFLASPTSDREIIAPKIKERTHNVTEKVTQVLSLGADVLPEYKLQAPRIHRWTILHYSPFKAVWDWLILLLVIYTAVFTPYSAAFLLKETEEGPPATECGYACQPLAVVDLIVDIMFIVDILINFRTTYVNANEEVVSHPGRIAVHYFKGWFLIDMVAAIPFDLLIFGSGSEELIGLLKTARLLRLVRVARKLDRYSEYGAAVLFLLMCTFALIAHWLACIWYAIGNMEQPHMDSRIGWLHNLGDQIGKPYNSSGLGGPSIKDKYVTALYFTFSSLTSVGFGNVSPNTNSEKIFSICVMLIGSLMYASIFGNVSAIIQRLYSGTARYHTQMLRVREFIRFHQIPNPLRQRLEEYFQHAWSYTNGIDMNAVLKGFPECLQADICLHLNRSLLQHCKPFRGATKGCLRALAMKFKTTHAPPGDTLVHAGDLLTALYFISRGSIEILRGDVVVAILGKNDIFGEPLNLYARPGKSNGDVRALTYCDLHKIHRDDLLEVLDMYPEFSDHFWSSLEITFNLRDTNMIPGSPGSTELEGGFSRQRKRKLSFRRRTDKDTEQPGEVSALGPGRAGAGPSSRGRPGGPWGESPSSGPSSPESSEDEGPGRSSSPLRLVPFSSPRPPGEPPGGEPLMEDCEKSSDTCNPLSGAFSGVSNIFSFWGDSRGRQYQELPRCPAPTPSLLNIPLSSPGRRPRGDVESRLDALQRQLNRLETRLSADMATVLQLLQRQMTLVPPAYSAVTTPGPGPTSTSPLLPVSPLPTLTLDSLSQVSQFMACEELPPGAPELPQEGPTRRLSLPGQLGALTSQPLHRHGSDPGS

Assay [7] has as its target Cytochrome P450 3A4 (Homo sapiens) (UniProt P08684). Put plainly: Cytochrome P450 Family 3 Subfamily A Member 4 (CYP3A4) small molecule antagonists: luciferase reporter qHTS assay (AID 1671201). Also: nearly all actives have a fitted effect of over 50% in size. Also: potency is read from the fitted curve at half-maximal effect. The essentials: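 Enzyme and proluciferin substrate are mixed with test chemicals for 10 min, then NADPH regeneration system drives turnover for 1 h at room temperature. A detection reagent halts the reaction; luminescence after 20 min gives relative activity.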

The nature of assay [8]: Caspase-3/7 induction in CHO-K1 cells by small molecules, qHTS assay (AID 1346980). Also: nearly all actives have a fitted effect of over 15% in size. The essentials: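 Luminescent Caspase-Glo 3/7 read (30min, room temperature) quantified apoptosis induction. Cells were wild-type CHO-K1, treated with compound for 17hr at 37 C and 5% CO2.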
Assay [9] concerns the target Nuclear receptor subfamily 1 group I member 2 (Rattus norvegicus) (UniProt Q9R1A7). Put plainly: Rat pregnane X receptor (rPXR) activation by small molecules, qHTS assay (AID 1346983). Also: nearly all actives have a fitted effect of over 20% in size. To be noted: rPXR luciferase reporter cells, One-Glo luminescence, 24 h; max activation: stronger effect = higher value. The procedure, abridged:
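Luminescent readout (One-Glo luciferase, 30 min room temperature) followed 24 hr compound treatment at 37 C of rPXR cells plated 2,000 per well and preincubated 5hr; qHTS format with compounds delivered in DMSO.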

Assay [10] has as its target Nuclear receptor subfamily 1 group I member 2 (Homo sapiens) (UniProt O75469). Put plainly: CYP3A4 induction through human pregnane X receptor (PXR) by small molecules, qHTS assay (AID 1346984). Also: nearly all actives have a fitted effect of over 40% in size. The essentials:
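Steps: seed DPX-2 cells, 5 hr at 37C; pin-transfer compounds; 24 hr at 37C; add Luciferin-IPA (3uM final), 3 hr at 37C; add One-Glo, 30 min RT; read luminescence.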

The target is the same in assay [11]. In words: Human pregnane X receptor (PXR) activation by small molecules, qHTS assay (AID 1346985). Also: nearly all actives have a fitted effect of over 40% in size. The essentials: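 DPX-2 cells (HepG2 co-transfected with a PXR response element and a CYP3A4-promoter luciferase construct) were seeded at 2,000 per well, rested 5 hr at 37C, then exposed to DMSO-dissolved compounds for 24 hr. Activation was read as luciferase luminescence.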

Assay [12] concerns the target Cytochrome P450 2C19 (Homo sapiens) (UniProt P33261). Put plainly: Cytochrome P450 Family 2 Subfamily C Member 19 (CYP2C19) small molecule antagonists: luciferase reporter qHTS assay (AID 1671197). Also: nearly all actives have a fitted effect of over 65% in size. Also: potency is read from the fitted curve at half-maximal effect. The procedure, abridged: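 Inhibition of CYP2C19 was scored from loss of luminescence in a P450-Glo proluciferin substrate assay, NADPH-started and run 1 h at 37C, with ketoconazole as positive control.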

The target in assay [13] is Cytochrome P450 2C9 (Homo sapiens) (UniProt P11712). Put plainly: Cytochrome P450 Family 2 Subfamily C Member 9 (CYP2C9) small molecule antagonists: luciferase reporter qHTS assay (AID 1671198). Also: nearly all actives have a fitted effect of over 50% in size. Also: potency is read from the fitted curve at half-maximal effect. The essentials:
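Enzyme-substrate mix preincubated with compound 10 min at room temperature; reaction started with NADPH regeneration solution, 1 h 37C. Luminescent luciferin product read after 20 min detection reagent.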

A short description of assay [14]: Caspase-3/7 induction in CHO-K1 cells by small molecules, qHTS cell viability counter screen (AID 1346979). Also: nearly all actives have a fitted effect of over 35% in size. Also: potency is read from the fitted curve at half-maximal effect. The essentials:
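Seeding: 1,500 CHO-K1 cells/well. Rest: 5hr, 37C. Treatment: compounds in DMSO, 16hr. Read: CellTiter-Fluor, 1hr, fluorescence.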
% is scaled to controls: 0 for no effect and ±100 for the full control effect.

Cytochrome P450 2D6 (Homo sapiens), sequence (P10635 whole entry, looked up): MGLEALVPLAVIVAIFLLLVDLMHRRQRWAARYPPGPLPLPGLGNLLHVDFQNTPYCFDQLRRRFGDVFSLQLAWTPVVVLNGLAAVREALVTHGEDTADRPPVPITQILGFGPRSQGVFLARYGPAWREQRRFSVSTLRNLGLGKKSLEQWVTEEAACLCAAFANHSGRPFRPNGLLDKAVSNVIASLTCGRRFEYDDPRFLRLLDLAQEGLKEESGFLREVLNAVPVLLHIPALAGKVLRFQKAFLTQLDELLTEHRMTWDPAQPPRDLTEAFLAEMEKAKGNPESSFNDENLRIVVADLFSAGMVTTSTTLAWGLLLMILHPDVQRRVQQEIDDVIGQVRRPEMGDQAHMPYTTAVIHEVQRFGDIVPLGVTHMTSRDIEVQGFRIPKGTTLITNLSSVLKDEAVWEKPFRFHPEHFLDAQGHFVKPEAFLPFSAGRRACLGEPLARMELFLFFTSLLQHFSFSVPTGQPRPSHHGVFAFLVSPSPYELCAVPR
Cytochrome P450 3A4 (Homo sapiens), sequence (P08684 whole entry, looked up): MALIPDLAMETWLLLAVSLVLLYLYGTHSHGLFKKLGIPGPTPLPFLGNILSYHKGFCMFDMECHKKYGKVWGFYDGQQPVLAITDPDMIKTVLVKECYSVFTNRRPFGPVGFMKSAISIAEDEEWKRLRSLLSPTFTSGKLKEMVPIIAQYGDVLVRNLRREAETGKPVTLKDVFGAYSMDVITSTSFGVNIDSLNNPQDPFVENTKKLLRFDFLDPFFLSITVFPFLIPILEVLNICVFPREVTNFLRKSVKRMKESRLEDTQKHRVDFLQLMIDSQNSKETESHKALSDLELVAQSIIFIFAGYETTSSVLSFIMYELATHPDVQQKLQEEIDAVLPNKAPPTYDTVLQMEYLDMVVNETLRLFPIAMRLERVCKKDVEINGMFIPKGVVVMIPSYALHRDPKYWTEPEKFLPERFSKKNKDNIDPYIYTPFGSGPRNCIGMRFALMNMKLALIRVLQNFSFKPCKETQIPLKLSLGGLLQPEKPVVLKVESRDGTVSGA
Cytochrome P450 1A2 (Homo sapiens), sequence (P05177 whole entry, looked up): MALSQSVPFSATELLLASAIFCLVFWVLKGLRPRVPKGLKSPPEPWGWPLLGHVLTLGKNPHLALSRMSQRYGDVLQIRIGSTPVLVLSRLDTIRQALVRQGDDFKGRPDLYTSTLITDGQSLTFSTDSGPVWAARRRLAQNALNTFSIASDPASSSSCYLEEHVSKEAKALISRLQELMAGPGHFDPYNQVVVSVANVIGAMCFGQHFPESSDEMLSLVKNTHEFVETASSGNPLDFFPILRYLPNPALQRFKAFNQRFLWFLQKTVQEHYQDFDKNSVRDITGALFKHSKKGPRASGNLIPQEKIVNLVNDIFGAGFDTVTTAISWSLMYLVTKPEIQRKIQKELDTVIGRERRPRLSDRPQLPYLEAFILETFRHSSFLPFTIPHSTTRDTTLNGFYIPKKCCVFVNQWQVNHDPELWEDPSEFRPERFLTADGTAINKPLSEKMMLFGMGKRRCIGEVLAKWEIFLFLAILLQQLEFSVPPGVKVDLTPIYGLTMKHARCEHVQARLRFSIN
Cytochrome P450 2C9 (Homo sapiens), sequence (P11712 whole entry, looked up): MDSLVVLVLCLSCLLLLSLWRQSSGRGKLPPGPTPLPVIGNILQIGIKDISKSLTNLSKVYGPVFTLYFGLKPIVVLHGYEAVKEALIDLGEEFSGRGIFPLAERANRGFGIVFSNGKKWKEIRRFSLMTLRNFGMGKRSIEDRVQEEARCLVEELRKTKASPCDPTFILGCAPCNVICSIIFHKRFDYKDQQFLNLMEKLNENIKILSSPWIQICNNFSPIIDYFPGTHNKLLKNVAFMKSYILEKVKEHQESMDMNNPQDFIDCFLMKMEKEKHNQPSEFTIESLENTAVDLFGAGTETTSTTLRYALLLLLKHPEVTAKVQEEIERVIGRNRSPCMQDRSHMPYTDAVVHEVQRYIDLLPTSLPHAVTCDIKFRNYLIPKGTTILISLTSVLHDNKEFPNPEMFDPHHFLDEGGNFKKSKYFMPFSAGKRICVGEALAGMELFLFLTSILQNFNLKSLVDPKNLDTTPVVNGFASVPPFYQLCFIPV
Cytochrome P450 2C19 (Homo sapiens), sequence (P33261 whole entry, looked up): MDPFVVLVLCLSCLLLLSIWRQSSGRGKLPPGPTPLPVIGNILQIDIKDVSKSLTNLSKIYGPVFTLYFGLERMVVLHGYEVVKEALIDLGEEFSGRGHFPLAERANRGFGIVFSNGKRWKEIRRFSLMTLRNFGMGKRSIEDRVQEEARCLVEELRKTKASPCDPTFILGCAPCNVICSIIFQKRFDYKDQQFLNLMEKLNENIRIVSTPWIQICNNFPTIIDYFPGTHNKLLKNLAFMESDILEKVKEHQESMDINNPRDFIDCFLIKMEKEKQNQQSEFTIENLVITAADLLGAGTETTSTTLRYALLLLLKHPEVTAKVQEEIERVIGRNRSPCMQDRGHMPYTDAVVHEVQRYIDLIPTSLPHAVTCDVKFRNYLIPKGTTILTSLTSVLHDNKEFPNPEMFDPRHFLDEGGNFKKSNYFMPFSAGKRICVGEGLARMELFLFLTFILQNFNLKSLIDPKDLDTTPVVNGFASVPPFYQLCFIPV
Nuclear receptor subfamily 1 group I member 2 (Rattus norvegicus), sequence (Q9R1A7 whole entry, looked up): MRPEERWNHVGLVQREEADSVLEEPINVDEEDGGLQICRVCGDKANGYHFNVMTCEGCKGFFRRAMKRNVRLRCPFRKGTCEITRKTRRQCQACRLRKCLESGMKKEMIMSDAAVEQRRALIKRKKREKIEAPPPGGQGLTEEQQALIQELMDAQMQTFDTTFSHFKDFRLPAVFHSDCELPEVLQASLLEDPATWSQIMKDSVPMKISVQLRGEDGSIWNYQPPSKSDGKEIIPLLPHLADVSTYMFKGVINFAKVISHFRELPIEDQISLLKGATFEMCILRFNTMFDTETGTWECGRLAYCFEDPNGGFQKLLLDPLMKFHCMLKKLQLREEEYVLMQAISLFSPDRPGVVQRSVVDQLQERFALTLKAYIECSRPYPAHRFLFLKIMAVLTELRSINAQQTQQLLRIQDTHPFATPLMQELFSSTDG

Consider `CCCCCCCCCCn1cc[n+](CCCCCCCCCC)c1C`, for which the Potency is 48.6 µM (active) in [1]; 68.7 µM (active) in [2]; 7.7 µM (active) in assay [3]; 1.26 µM (active) in assay [4]; 71.1 µM (active) in assay [5]; 0.49 µM (active) in assay [6]. In assay [7], the Potency was 31.8 µM (active).

As to `NC(=O)NS(=O)(=O)c1ccc(N)cc1`, the Potency entry in assay [1], in assay [8], in [3], in assay [10], in assay [11] and in assay [4] was “inactive” throughout. Also, the Potency entry in assay [12], in assay [13], in [5], in assay [6] and in assay [7] was “inactive” throughout. Besides, the max activation in assay [9] was -4.58%.

With `CCN(Cc1cccnc1)C(=O)c1cccc(Cl)c1[C@]1(C)C(=O)N(Cc2ccc(OC)cc2OC)c2ccc(Cl)cc21`, the Potency was 20.3 µM (active) in assay [14]; 45.4 µM (active) in [2]; 20.3 µM (active) in [3]; 18.7 µM (active) in assay [4]; 1.32 µM (active) in assay [12]; 1.87 µM (active) in assay [13]. Besides, the Potency in assay [7] was 0.132 µM (active). Further, the Potency entry in assay [8] and in [5] was “inactive” throughout.

For `O=C(O)c1c(Cl)cccc1Cl`, the Potency entry in assay [14], in assay [8], in assay [3], in assay [4] and in [7] was “inactive” in each case.

Consider `CCC(N)(CO)CO`, for which the Potency entry in [14], in assay [8], in assay [2], in assay [3], in assay [4] and in assay [12] was “inactive” each time. Moreover, the Potency entry in assay [13], in [6] and in assay [7] was “inactive” in each case.

In the case of `O=C(Nc1cccc([N+](=O)[O-])c1)c1cc2ccccc2cc1O`, the Potency in assay [14] was 4.33 µM (active); in assay [2] it was 6.11 µM (active); in assay [3], 6.11 µM (active); in assay [4] it was 25.2 µM (active); in [12], 79.6 µM (active); in [13], 17.8 µM (active). Also, the Potency in assay [5] is 3.56 µM (active). The Potency entry in assay [8] and in assay [6] was “inactive” throughout.

As for `O=C(Nc1cccc(Cl)c1)OCC#CCCl`, the Potency in [14] was 30.6 µM (active); in [2] it was 27.3 µM (active); in assay [3] it was 13.7 µM (active); in [4], 39.9 µM (active); in [12] it was 8.94 µM (active); in assay [5], 1.78 µM (active). The Potency in assay [7] is 7.1 µM (active). Moreover, in assay [8], the Potency result is “inactive”.

On to `CCN(C(=O)N(CC)c1ccccc1)c1ccccc1`, for which the Potency entry in assay [14], in assay [8], in [2], in [4], in [5] and in [6] was “inactive” each time. Further, the Potency in assay [3] was 30.6 µM (active); in [12], 7.96 µM (active); in assay [13], 7.1 µM (active).

As to `CCCCCCCC[P+](CCCCCCCC)(CCCCCCCC)CCCCCCCC`, the Potency in assay [14] is 5.42 µM (active); in assay [2] it was 13.6 µM (active); in [3], 2.42 µM (active); in [4], 0.141 µM (active); in assay [12], 7.06 µM (active); in [13] it was 22.3 µM (active). Besides, the Potency in assay [5] was 39.7 µM (active); in assay [6], 0.154 µM (active); in assay [7], 0.445 µM (active). Moreover, in assay [8], the Potency result was “inactive”.

On to `O=[N+]([O-])c1cc([N+](=O)[O-])c2ccc(S(=O)(=O)O)cc2c1O`, for which the Potency in assay [14] was 21.6 µM (active); in [2], 24.2 µM (active).
